Screening data from PubChem BioAssay.
Sampled rows, rich in hits. Any-hit rate of the full collection: about 6.6%.
SW480 rereplic – induces DNA re-replication in SW480 colon adenocarcinoma cells. SW480 DNA re-replication, Hoechst DNA content imaging, 48 h. Potency, µM (highest dose often 46.1 µM), for inactives: at the highest dose re-replication activation, hits mostly activators. hit rate 1.8% among 340,000. AID 624297; also: % of control where 0% means no effect; nearly all actives have a fitted effect of over 55% in size
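First, 250 cells per well were seeded. Next, compound or vehicle (23 nL) was pinned in, plates sat 48 hr at 37 C. Finally Hoechst was added for 40 min before fluorescence scanning.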
MCF10A rereplic – induces DNA re-replication in MCF 10a normal breast cells. MCF 10A DNA re-replication, Hoechst nuclear intensity, 48 h. Potency, µM (series often up to 46.1 µM), for the others: at the highest dose activity, positive = re-replication, hits mostly activators. hit rate 2.9% among 350,000. AID 624296; also: % of control where 0% means no effect; nearly all actives have a fitted effect of over 50% in size
RGS4 inhibitor – inhibitors of human regulator of G protein signaling 4; Potency, µM (doses to about 114 µM), for the others: top-dose activity change, negative = inhibition, usual class: inhibitors; hit rate 0.039% among 390,000; P49798; Transcreener GDP fluorescence polarization, RGS4-accelerated GTP hydrolysis; also: % is scaled to controls: 0 for no effect and ±100 for the full control effect; nearly all actives have a fitted effect of over 75% in size
Target sequence (P49798 whole entry, looked up): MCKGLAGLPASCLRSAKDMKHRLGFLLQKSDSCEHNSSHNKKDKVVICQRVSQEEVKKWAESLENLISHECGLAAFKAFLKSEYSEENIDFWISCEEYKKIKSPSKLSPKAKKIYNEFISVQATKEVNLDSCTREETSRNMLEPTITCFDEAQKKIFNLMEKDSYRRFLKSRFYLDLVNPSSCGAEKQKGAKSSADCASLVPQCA
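MLSMR compounds (23 nl, pin-transferred) preincubated 10 min at room temperature with a 500nM (2x) first reagent, then RGS4 at 900nM (2x) plus Transcreener GDP mix added; fluorescence polarization (620/688 nm) read before and after 90 min at 30 °C.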
PTAP TSG101 blk – blocks PTAP/TSG101 interaction to inhibit HIV-1 budding; Fluorescence polarization, FITC-PTAP peptide / Tsg101 binding; Potency, µM (titrated, usually from 115 µM), without a hit: top-dose activity change, negative = inhibition, hits mostly inhibitors; 340,000 tested, under 10 active; active = well fitted inhibition curve with a large enough effect in the main read-out, with a control signal flat, not every such curve was filed as active; inconclusive = small, poorly fitted or top-dose-only effect, or effect the other way, or a change in a side signal; inactive = no such curve, though single readings can be large or run the other way; also: % of control where 0% means no effect
Target sequence (Q99816 whole entry, looked up): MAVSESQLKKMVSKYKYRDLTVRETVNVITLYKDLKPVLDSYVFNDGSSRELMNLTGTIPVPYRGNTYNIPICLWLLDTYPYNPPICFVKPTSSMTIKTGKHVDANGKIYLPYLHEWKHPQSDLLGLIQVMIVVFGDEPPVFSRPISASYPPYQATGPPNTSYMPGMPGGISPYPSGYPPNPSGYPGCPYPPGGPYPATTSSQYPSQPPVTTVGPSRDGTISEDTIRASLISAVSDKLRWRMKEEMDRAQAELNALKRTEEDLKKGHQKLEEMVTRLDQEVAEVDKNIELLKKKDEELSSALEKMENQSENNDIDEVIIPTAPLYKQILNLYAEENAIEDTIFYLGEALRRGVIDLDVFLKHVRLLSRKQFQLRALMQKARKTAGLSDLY
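Steps: Tsg101 binding domain dispensed (10 uM final), compounds pinned in DMSO, FITC-labeled PTAP-motif peptide added (50 nM final); after 20 min binding at room temperature, polarization measured.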
KB-V1 cytotox – kills drug-selected multidrug resistant KB-V1 cells; KB-V1 MDR cells viability, CellTiter-Glo, 72 h; Potency, µM (series often up to 46.1 µM), usual class: cytotoxic; hit rate 3.4% among 400,000; AID 1347076; also: % is scaled to controls: 0 for no effect and ±100 for the full control effect; nearly all actives have a fitted effect of over 60% in size
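In this primary screen, KB-V1 cells overexpressing P-gp are incubated with library compounds (lowest to highest concentration) for 72 h at 37 degrees C before a luminescent ATP viability read.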
KB-3-1 tox – KB-3-1 parental cell cytotoxicity | Potency, µM (doses to about 46.1 µM), actives largely listed as cytotoxic | AID 1347075 | hit rate 1.4% among 400,000 | KB-3-1 viability, CellTiter-Glo ATP luminescence, 72 h; also: % is scaled to controls: 0 for no effect and ±100 for the full control effect; nearly all actives have a fitted effect of over 60% in size
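Cytotoxicity measured as CellTiter-Glo luminescence after 72 h at 37 C. Compound titrations were pinned onto drug-naive KB-3-1 parental adenocarcinoma cells grown in DMEM with 10% FBS, and normalized data fitted to concentration-response curves.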
* marks the source's active call; other numbers are inactive results; i = inactive; ? = inconclusive; / = no result given; [ ] = remark or other dose. Unless noted, calls follow the shape of the dose curve; as a rule, active = well fitted curve in the direction sought with a large enough effect; inconclusive = small, poorly fitted or top-dose-only effect, or another doubt; inactive = no such curve, though single readings can be large; an effect the other way counts as inactive or inconclusive. Potency is read from the fitted curve at half-maximal effect.

SMILES | SW480 rereplic | MCF10A rereplic | RGS4 inhibitor | PTAP TSG101 blk | KB-V1 cytotox | KB-3-1 tox
Cc1cccc(OCc2cc(=O)n3c(-c4ccccc4)csc3n2)c1C | / | / | -16% | / | i | i
Cc1ccc(-n2c3c(cc(C(=O)NCc4ccco4)c2=O)C(=O)CCC3)cc1 | 0% | 16% | -4% | -1% | i | i
CN(C)c1ccc(C=O)c(F)c1 | / | / | / | / | i | i
COc1ccc(Cl)cc1NC(=O)CCn1nc(C)cc1C | / | / | -22% | / | i | i
CCC1CSC(Nc2ccc(C(=O)/C=C/c3ccc(Oc4ccccc4)cc3)cc2)=N1 (centres undefined) | ? | ? | ? | 0% | 18µM* | ?
Cc1cc(C)nc(N2CCCC(C(=O)Nc3cc(F)ccc3C)C2)n1 (centres undefined) | -2% | -4% | 13% | 1% | 16µM* | i
CCOC(=O)CC1(CCc2ccccc2)Oc2ccccc2N1S(=O)(=O)c1ccc(C)cc1 (centres undefined) | / | / | / | / | ? | 18µM*
Cc1ccc(S(=O)(=O)Oc2ccccc2N2C(=O)C3CC=CCC3C2=O)cc1 (centres undefined) | 1% | 4% | -3% | -2% | 8.2µM* | i
Cc1ccc(CN(CC2CCCO2)C(=O)CN2C(=O)C(C(C)C)Oc3ccccc32)o1 (centres undefined) | ? | 5% | ? | -14% | i | i
Cc1cc(C(=O)CN2C(=O)NC3(CCCCC3C)C2=O)c(C)n1Cc1cccs1 (centres undefined) | 1% | 15% | 25% | -2% | 23µM* | i
CCCCC/C(=N\NC(=O)CCC(=O)NCc1ccccc1)c1ccccc1 | 14% | ? | 23% | 0% | ? | ?
CCOc1ccccc1CNC(=O)CN1C(=O)CCCc2ccccc21 | / | / | -11% | / | i | i
Cc1ccc(C)c(S(=O)(=O)N2CCN(C(=O)c3sccc3C)CC2)c1 | -2% | 5% | -21% | -6% | 9.2µM* | i
COc1ccc(S(=O)(=O)N(CC(=O)N/N=C/c2cccs2)c2ccc(C)cc2)cc1OC | -1% | 6% | -15% | -2% | i | i
COc1ccc(S(=O)(=O)c2c(Nc3cccc(C)c3C)sc(C(=O)c3ccccc3)c2N)cc1 | / | / | -2% | / | / | /
CCOC(=O)CC(=O)CSc1nc(-c2ccc3c(c2)OCO3)cc(C(F)(F)F)c1C#N | ? | 6.3µM* | -9% | 2% | i | i
COc1cccc(NC(=O)/C=C\c2ccc(Cl)cc2)c1 | / | / | i | / | / | /
Cc1ccc[n+](C(C(=S)NCc2ccco2)=C([O-])c2ccccc2Cl)c1 | 2% | 12% | -36% | 0% | 21µM* | i
COCCCNC(=O)c1cccc(C(=O)NCCCOC)c1 | 4% | 1% | 21% | / | i | i
O=C(c1ccccc1F)n1c2c(c3ccccc31)CCCC2 | ? | 15µM* | 6% | -2% | ? | ?
NC(=O)/C=C\c1cn(-c2ccccc2)nc1-c1ccc2c(c1)OCCO2 | 0% | ? | -6% | -4% | 15µM* | i
N#C/C(=C\c1ccc(O)c(Br)c1)C(=O)NCc1ccccc1 | 8.2µM* | 21µM* | 20% | -1% | i | i
O=C(/C=C/c1cccs1)Nc1cccc([S+](=O)([O-])Nc2ccccc2F)c1 | / | / | / | / | i | i
O=C1[C@H](Cc2ccccc2)NC/C=C\C[C@@H](c2ccco2)N1Cc1ccccc1 | / | / | / | / | i | i
O=C1/C(=C\c2ccc(Cl)cc2)CCC1CNc1ccc(Cl)cc1 (centres undefined) | ? | 5.8µM* | -105% | 1% | i | i
SMILES | SW480 rereplic | MCF10A rereplic | RGS4 inhibitor | PTAP TSG101 blk | KB-V1 cytotox | KB-3-1 tox
CCN(CC)c1ccc2c(c1)OC(N)=C(C#N)C2c1cccnc1 (centres undefined) | 0.18µM* | ? | -7% | ? | 0.29µM* | 0.041µM*
CCOc1ccc2c(c1)C(C)=CC(C)(C)N2S(=O)(=O)c1ccc(NC(C)=O)cc1 | ? | ? | -2% | 0% | 1.3µM* | 1.6µM*
COCCNC(=S)NC(=O)CC12CC3CC(CC(C3)C1)C2 | 23% | -37% | 4% | -2% | 16µM* | i
CCOC(=O)N1CCc2c(sc3c2c(=O)n(-c2ccc(CC)cc2)c(=O)n3CC(=O)Nc2ccc(C)cc2)C1 | / | / | -1% | / | / | /
CCc1cc2ccc(OC)cc2nc1SCC(=O)Nc1cc(C)on1 | 7% | 13µM* | 16% | -3% | i | i
Cc1cccc(-c2cc(C(=O)NCc3ccccn3)c3ccccc3n2)c1 | -1% | 26% | 15% | 0% | 5.8µM* | i
COc1ccc(-n2c(SCC(=O)Nc3cccc(C)c3C)nc3c([nH]c4ccccc43)c2=O)cc1 | / | / | -1% | / | / | /
CCCC(=O)NC(c1cccs1)c1cc(Cl)c2cccnc2c1O (centres undefined) | 1.3µM* | 26% | -4% | -2% | i | ?
COc1ccc(CCNC(=O)C2CCCN(c3ncccn3)C2)cc1 (centres undefined) | -3% | 6% | 5% | -1% | ? | i
Cc1ccc(NC(=O)Cn2cnc3sc(C)c(S(=O)(=O)N4CCN(c5ncccn5)CC4)c3c2=O)cc1F | / | / | -6% | / | ? | i
Cc1cccn2c(=O)c3cc(C#N)c(=O)n(Cc4cccnc4)c3nc12 | 8.2µM* | 2.6µM* | 42% | -4% | i | i
COc1ccccc1N1CCN(C(c2cccs2)C(C)NC(=O)c2cccs2)CC1 (centres undefined) | 1% | 2% | -22% | -3% | 4.1µM* | i
COc1ccc(OC)c(CN(CCN2CCOCC2)C(=O)Nc2ccccc2)c1 | -4% | ? | -20% | 1% | ? | i
COc1ccc(C)cc1Cn1nnc2ccccc21 | 12%[9.22 µM] | 11% | 12% | -2% | i | i
Cn1c(-c2ccccc2)cc2ccccc21 | -2% | -17% | -28% | 1% | i | i
CS(=O)(=O)c1ccc(Cn2c3c(c4cc(F)cc(F)c42)CCC[C@H]3CC(=O)O)cc1 | / | / | 68%[56.9 µM] | / | / | /
CC(=NNC(N)=S)c1ccc2cc3c(cc2c1)OCO3 | / | / | / | / | 0.58µM* | ?
COc1ccccc1NCC(=O)N/N=C/c1c(O)ccc2ccccc12 | 3.3µM* | ? | 17% | 21% | i | ?
